This is a sample that favours compounds with a hit; in the whole collection about 2.3% have one here.
CHRM1 agonist: human M1 muscarinic receptor agonists, primary screen, Fluo-8 calcium fluorescence, CHO-K1 cells, HTS | CHO-K1 hM1, agonist mode; 0% DMSO, 100% acetylcholine EC100 | activation, % at 3 µM | actives 0.33% (n = 360,000) | AID 588814, 2011;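 active = activation above the run's mean compound activation plus 3 SD, cut at about 16% in these data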;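 also: peak over basal fluorescence ratio within a 140 s kinetic read after compound addition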
Target sequence (P11229 whole entry, looked up): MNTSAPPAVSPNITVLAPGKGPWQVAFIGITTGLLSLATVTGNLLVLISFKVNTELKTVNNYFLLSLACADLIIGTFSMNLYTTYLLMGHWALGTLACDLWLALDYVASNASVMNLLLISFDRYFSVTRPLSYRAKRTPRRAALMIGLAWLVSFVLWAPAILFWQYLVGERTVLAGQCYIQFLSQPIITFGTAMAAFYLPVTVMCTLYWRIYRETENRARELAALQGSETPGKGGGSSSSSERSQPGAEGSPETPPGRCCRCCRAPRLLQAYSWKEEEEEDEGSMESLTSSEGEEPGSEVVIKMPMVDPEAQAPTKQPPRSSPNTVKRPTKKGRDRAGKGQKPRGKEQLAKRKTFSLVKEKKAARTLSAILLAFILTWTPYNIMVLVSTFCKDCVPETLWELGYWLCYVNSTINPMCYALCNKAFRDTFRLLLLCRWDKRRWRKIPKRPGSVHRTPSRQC
M1 antag: human M1 muscarinic receptor antagonists, primary screen, CHO-K1 cells, Fluo-8 calcium fluorescence, 1536-well | Muscarinic acetylcholine receptor M1 (Homo sapiens), P11229 | CHO-K1 hM1, ACh EC80 antagonist | inhibition, % at 3 µM | actives 1.3% (n = 360,000);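 active = percent inhibition above its own plate's cutoff, namely the mean of that plate's compound wells plus 3 SD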;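 also: peak over basal fluorescence ratio during 140 s after agonist addition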
M1 PAM: human M1 muscarinic receptor positive allosteric modulators, primary screen, CHO-K1 cells, Fluo-8 calcium fluorescence, 1536-well. AID 588819, 2011. CHO-K1 hM1, ACh EC20; 0% = ACh EC20, 100% = maximal ACh. Muscarinic acetylcholine receptor M1 (Homo sapiens), P11229. actives 0.088% (n = 360,000). activation, % at 3 µM; in the data active = activation above about 19%, passing the limit was not always enough
M1 ag parental: counter-screen for M1 agonists: effect in parental CHO-K1 cells; Fluo-8 calcium fluorescence; scaled to maximal ATP response, vehicle zero; activation, % at 3 µM; actives 0.48% (n = 360,000); in the data active = activation above about 15%;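 also: untransfected CHO-K1 host cells lacking M1 receptor as counterscreen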
CHO-K1 Ca antag: counter-screen for M1 antagonists: effect in parental CHO-K1 cells; ATP-induced calcium, Fluo-8 fluorescence; inhibition, % at 3 µM; actives 0.6% (n = 360,000);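 active = inhibition above a per-plate cutoff, the plate's mean sample inhibition plus 3 SD, cut at about 24% in these data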
CHO-K1 Ca PAM: nonselective calcium activators in parental CHO-K1 cells, primary screen, counter-screen for M1 PAM project, cell-based, Fluo-8 calcium fluorescence, full deck, 1536-well | ATP EC20; 0% at ATP EC20, 100% at ATP max | activation, % at 3 µM | actives 0.02% (n = 360,000) | AID 602247, 2012;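 active = activation above the run cutoff, the mean activation of all test compounds plus 3 SD, cut at about 40% in these data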;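 also: peak over basal fluorescence ratio in a 140 s read after ATP addition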
Large screens that a line does not name were inactive.

COc1cc(CN2CCC(Cc3ccccc3)CC2)c([N+](=O)[O-])cc1OC	none
O=C(c1ccc(NC2=NC3CS(=O)(=O)CC3S2)cc1)N(CCO)Cc1ccccc1 (centres undefined)	CHO-K1 Ca antag 36
Cc1ccc(N2C(=N)/C(=C3/Nc4ccccc4S3)C(c3ccccc3)C2=O)cc1 (centres undefined)	none
O[Si](CCCN1CCCCC1)(c1ccc(F)cc1)C1CCCCC1 (centres undefined)	M1 antag 97
Cc1ccc(C(c2sc3nc(C)nn3c2O)N2CCN(CCO)CC2)cc1 (centres undefined)	none
COc1cccc(CNS(=O)(=O)c2c(C)nc3sccn3c2=O)c1	none
Cc1cc(C)nc(NC(=NCCc2c[nH]c3ccccc23)NC(=O)c2ccco2)n1	M1 antag 29
CON(C)C(=O)CC1(CN(Cc2ccccc2)C(=O)OC(C)(C)C)CCCCC1	none
C#CCN(C)CC/C=C1\c2ccccc2CSc2ccccc21	M1 antag 79
O=C(Nc1ccccc1N1CCOCC1)c1ccc(S(=O)(=O)NCc2ccco2)cc1	none
Cc1cc(C(=O)N2CCC2(C)C(=O)O)nn1C(C)(C)C (centres undefined)	CHO-K1 Ca antag 27
O=C(Nc1ccc2c(c1)OCO2)c1csc([C@H]2C[C@H](O)[C@@H](CO)O2)n1	none
COc1ccccc1Nc1nc(N)nc(CN2CCC(Cc3ccccc3)CC2)n1	none
Cc1ccc(OCCn2c(=O)n(C)c3ccccc32)cc1	none
COc1ccc(NC(=O)c2cc(-c3cc(F)ccc3OC(C)C)n[nH]2)cc1OC	none
O=C(C[n+]1cc(-c2ccc(Cl)cc2)n2c1CCCCC2)c1ccccc1	none
COc1ccc(C(=O)NCC(c2cccs2)N2CCc3ccccc32)c(OC)c1 (centres undefined)	CHO-K1 Ca PAM 58
C#CCNC(=O)C1=C[C@H](c2ccc(Br)cc2)C[C@H](OCCCCO)O1	none
O=C(C(Cc1ccccc1)n1cccc1)N1CCN(Cc2ccccc2)CC1 (centres undefined)	M1 antag 92.4
S=c1[nH]nc(-c2cccs2)n1/N=C/c1c(Cl)cccc1Cl	CHRM1 agonist 20
Cc1ccc(S(=O)(=O)N(C)C)cc1NC(=O)c1cc(S(=O)(=O)N2CCCCC2)ccc1N1CCOCC1	none
O=C(Nc1cc(C(=O)N2CCN(c3ccccc3O)CC2)ccc1Cl)c1cccs1	none
CCCOc1ccc(C(=O)NNC(=S)NC(=O)c2cc(-c3ccc(Cl)cc3)nc3ccccc23)cc1	none
CC1Cn2c(nnc2-c2ccc(F)cc2)S1 (centres undefined)	CHO-K1 Ca antag 26
O=C(CN1CCN(S(=O)(=O)c2ccc(Br)cc2)CC1)N/N=C/c1ccccc1C(=O)O	none
COc1ccc(CCNC(=O)c2ccc3ccccc3n2)cc1OC	none
O=C(c1cn(-c2ccccc2)nc1-c1ccc(F)cc1)N1CCOCC1	none
CC(=O)c1ccc(NC(=O)CNC2CCCCC2)cc1	M1 ag parental 20
O=C(NCc1ccco1)c1ccccc1NS(=O)(=O)c1cccs1	M1 ag parental 19
O=C(CCN1C(=O)c2ccccc2C1=O)N(CCO)Cc1ccccc1	M1 antag 101.5
COc1ccc(OCCNC(=O)c2cccc(Oc3ccc(C(F)(F)F)cc3[N+](=O)[O-])c2)cc1	CHO-K1 Ca antag 25
CSc1ccc(CN2CCN(C3CCCC3)C(CCO)C2)cc1 (centres undefined)	M1 antag 60.1
CCN(c1cccc(C)c1)C(C(=O)Nc1ccc(OC)cc1)c1cc2c(cc1[N+](=O)[O-])OCO2 (centres undefined)	none
COc1ccc(C(=O)NNC(=S)NC(=O)c2cc(-c3ccccc3)nc3ccccc23)cc1	M1 ag parental 30.2
Cn1cccc1/C=N/n1c(-c2ccco2)n[nH]c1=S	none
O=[N+]([O-])c1cc2c(c([N+](=O)[O-])c1)Nc1ccccc1O2	M1 ag parental 17
CN(C)c1nccc(N(Cc2ccccc2)Cc2ccccc2)c1C#N	M1 antag 55
O=c1ccnc(SCc2ccccc2Cl)[nH]1	CHO-K1 Ca antag 27.8
CC(C)(C)c1cc(=O)[nH]c(SCc2ccccc2Cl)n1	none
CCCN1C(=O)c2cccc3c(N4CCCCC4)ccc(c23)C1=O	none
CCOC(=O)CCCCCCCCC(=O)Nc1ccc(-n2[nH]c(=O)cc2C)cc1	CHRM1 agonist 20
S=C1N(c2ccccc2)C(c2ccc(Br)cc2)N2CCCN12 (centres undefined)	M1 antag 100.2
CN(c1cccc(NC(=O)COc2ccc(Cl)cc2Cl)c1)S(C)(=O)=O	none
C=CC[C@@H](CC(=O)NCCO)C(=O)NC[C@H](OC(=O)[C@@H](CC=C)Cc1ccc(F)cc1)c1ccccc1	M1 antag 53.1
CCN1CCCC1CNCc1cccc(OC)c1OCc1ccccc1 (centres undefined)	none
COc1cccc(N2CCN(c3ncnc4c3cnn4-c3ccc(C)cc3C)CC2)c1	M1 antag 64
CCCOc1ccc(C(=O)N2CCCC2C(=O)O)cc1 (centres undefined)	M1 PAM 27.8
COc1ccc(N/N=C(\C#N)C(=N)N2CCCCC2)cc1	none
N#CC1(NC(=O)COC(=O)C2=COCCO2)CCCCC1	CHRM1 agonist 23.7, M1 ag parental 19.0
O=C(O)CCC(=O)Nc1ccc(S(=O)(=O)N2CCCC2)cc1	CHO-K1 Ca antag 25
Cc1cc(C(=O)CCl)c(C)n1CCc1ccc(Cl)cc1	M1 antag 33
COc1ccc(/C(O)=C2/C(=O)C(=O)N(CCN3CCNCC3)C2c2cccc([N+](=O)[O-])c2)cc1 (centres undefined)	none
CCCNCCC(c1ccco1)c1ccccc1OC (centres undefined)	M1 antag 40.6
O=C(CN(C1CCCCC1)S(=O)(=O)c1ccccc1)N1CCCC1	none
Brc1ccc(-c2nn3c(-c4ccco4)nnc3s2)o1	CHO-K1 Ca antag 24.6
CC(C)(C)c1ccc(C(=O)N2CCC(=O)N([C@H](COCc3ccccc3)Cc3ccccc3)CC2)cc1	none (no result: CHRM1 agonist, M1 antag, M1 PAM)
CN(C)Cc1ccccc1C(O)(c1ccccc1)c1ccccc1	none
C=CCOCCN(CC)CC	none
Cc1cc(C)nc(/N=C(\N)Nc2ccc(C(C)C)cc2)n1	M1 ag parental 16.1

Source: PubChem
